Several values for one entry are separate records, joined by “and”; a condition that tells them apart may be missing. Equal entries are not always repeated. Out of some 5,500 compounds screened, about 2,000 (36%) were called active. Roughly 18% stayed inconclusive and do not appear here. Cut-off read from the data, not from the text of the source: active = normalized growth mostly below about 0.91 (no sharp cut-off); inconclusive = no clear call, values can overlap the other calls; inactive = mostly above about 0.92. The list shows a part of the results.
Assay: chemical genetic growth profiling, strain panel (AID 1159580);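 note: tested at 20 µM; growth read once vehicle control cultures reached saturation at 30 °C; 1 = growth at the plate median or of vehicle wells; lower values mean less growth of the strain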
Settings: S. cerevisiae deletion strains, growth OD

Measured: normalized growth

Cc1cc(O)cc(O)c1C(=O)O
inactive: locus YAL021C, strain ccr4, active compounds read low 0.972 | locus YAL026C, strain drs2, active compounds read low 1.05 | locus YAL030W, strain snc1, active compounds read low 1.02 | locus YBL061C, strain skt5, active compounds read low 1.02 | locus YBR009C, strain hhf1, active compounds read low 1.01 | locus YBR021W, strain FUR4, active compounds read low 1.02 | locus YBR023C, strain chs3, active compounds read low 1.02 | locus YBR171W, strain sec66, active compounds read low 1.02 | locus YBR229C, strain ROT2, active compounds read low 1.02 | locus YBR231C, strain swc5, active compounds read low 1 | locus YBR279W, strain paf1, active compounds read low 1.02 | locus YCL011C, strain gbp2, active compounds read low 1.01 | locus YCL016C, strain dcc1, active compounds read low 0.984 | locus YCL029C, strain bik1, active compounds read low 1 | locus YCL061C, strain MRC1, active compounds read low 1.03 | locus YCL069W, strain vba3, active compounds read low 1.01 | locus YCR088W, strain abp1, active compounds read low 1.02 | locus YDL005C, strain med2, active compounds read low 1.03 | locus YDL035C, strain GPR1, active compounds read low 1.04 | locus YDL040C, strain nat1, active compounds read low 1.02 | locus YDL074C, strain BRE1, active compounds read low 1.03 | locus YDL101C, strain DUN1, active compounds read low 1 | locus YDL134C, strain PPH21, active compounds read low 1.04 | locus YDL185W, strain tfp1, active compounds read low 0.988 | locus YDL192W, strain arf1, active compounds read low 1.04 | locus YDR001C, strain nth1, active compounds read low 1.02 | locus YDR069C, strain doa4, active compounds read low 1.03 | locus YDR101C, strain arx1, active compounds read low 1.04 | locus YDR137W, strain rgp1, active compounds read low 1.03 | locus YDR159W, strain sac3, active compounds read low 1.06 | locus YDR162C, strain NBP2, active compounds read low 1.01 | locus YDR195W, strain ref2 0.986 | locus YDR297W, strain sur2, active compounds read low 1.02 | locus YDR318W, strain mcm21, active compounds read low 1.01 | locus YDR334W, strain swr1, active compounds read low 1.02 | locus YDR335W, strain msn5, active compounds read low 1.02 | locus YDR388W, active compounds read low 1 | locus YDR392W, strain spt3, active compounds read low 0.897 | locus YDR502C, strain sam2, active compounds read low 0.997 | locus YEL003W, strain gim4, active compounds read low 1.01 | locus YEL037C, strain rad23, active compounds read low 1.01 | locus YEL061C, strain CIN8 (second series), active compounds read low 1.01 | locus YEL061C, strain CIN8, active compounds read low 1.01 | locus YER015W, strain faa2, active compounds read low 1.01 | locus YER016W, strain bim1, active compounds read low 1.02 | locus YER110C, active compounds read low 0.982 | locus YER111C, strain swi4, active compounds read low 1.01 | locus YER155C, strain BEM2 (second series), active compounds read low 1.02 | locus YER155C, strain BEM2, active compounds read low 1 | locus YER167W, strain BCK2, active compounds read low 1.01 | locus YFR010W, strain ubp6, active compounds read low 1.02 | locus YGL078C, strain dbp3, active compounds read low 0.964 | locus YGL086W, strain mad1, active compounds read low 1.01 | locus YGL167C, strain pmr1, active compounds read low 1.02 | locus YGL173C, strain kem1, active compounds read low 1.04 | locus YGL227W, strain vid30, active compounds read low 1.01 | locus YGL240W, strain doc1, active compounds read low 1.02 | locus YGL248W, strain PDE1, active compounds read low 1.03 | locus YGL253W, strain hxk2, active compounds read low 1.05 | locus YGR078C, strain PAC10, active compounds read low 1.03 | locus YGR135W, strain pre9, active compounds read low 0.96 | locus YGR252W, strain gcn5, active compounds read low 1.06 | locus YHR013C, strain ard1, active compounds read low 1.02 | locus YHR027C, strain rpn1, active compounds read low 1.01 | locus YHR030C, strain SLT2, active compounds read low 1.1 | locus YHR079C, strain IRE1 (second series), active compounds read low 1 | locus YHR079C, strain IRE1, active compounds read low 1.08 | locus YHR094C, strain hxt1, active compounds read low 1.01 | locus YHR129C, strain ARP1, active compounds read low 1.02 | locus YHR142W, strain chs7, active compounds read low 1.01 | locus YHR200W, strain rpn10, active compounds read low 1 | locus YIL066C, strain RNR3, active compounds read low 1.03 | locus YIL073C, strain SPO22, active compounds read low 1 | locus YIL125W, strain kgd1, active compounds read low 0.993 | locus YIR030C, strain dcg1, active compounds read low 1.01 | locus YJL092W, strain hpr5, active compounds read low 1.02 | locus YJL095W, strain BCK1 (second series), active compounds read low 1.02 | locus YJL095W, strain BCK1, active compounds read low 1.04 and 1.07 | locus YJL115W, strain asf1, active compounds read low 1.02 | locus YJL129C, strain trk1, active compounds read low 1.03 | locus YJL134W, strain LCB3, active compounds read low 1.01 | locus YJL154C, strain vps35, active compounds read low 1.01 | locus YJL164C, strain tpk1, active compounds read low 0.997 | locus YJL166W, strain qcr8, active compounds read low 1.03 | locus YJL168C, strain set2, active compounds read low 1.02 | locus YJL187C, strain SWE1 (second series), active compounds read low 1.01 | locus YJL187C, strain SWE1, active compounds read low 1.02
